Test results reported in PubChem BioAssay (NCI).
The panel holds about 79,000 compounds, 15% with a hit somewhere; the sample as a whole holds those more often. Active and inactive are the calls of the source. No stated cut-off is given here; in the data, active means growth inhibition above about 70%; inactive means the rest.

test: NCI Yeast Anticancer Drug Screen. Data for the mgt1 strain (AID 153); settings: S. cerevisiae mgt1 mutant growth inhibition; at 3.7 µM; hits give high values
In short: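 In the mgt1 strain, test compounds were added and growth inhibition was determined relative to vehicle-treated controls.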

Structure (SMILES) | growth inhibition
Cc1ccc(-n2cc(-c3ccc(Cl)cc3)c(C#N)c2N)cc1 | -4% (inactive)
CC(=O)[O][Bi]([c]1ccccc1)[c]1ccccc1 | 30% (inactive)
CC1=C(SCCO)C(=O)c2ccccc2C1=O | -3% (inactive)
C/C(=N\O)C1CC2C=C(C#N)C1N(Cc1ccccc1)C2 (configuration not stated) | -4% (inactive)
CC(Br)C(=O)c1ccc2cc(Br)c3ccccc3c2c1 (configuration not stated) | -1% (inactive)
Nc1nc(-c2cccnc2)cc(-c2cc(-c3cccnc3)nc(N)n2)n1 | 2% (inactive)
CC(C)=CC(=O)O[C@@H]1CC(C)(C)CC2C3=CCC4[C@]56CC[C@](O)(OC5)C(C)(C)C6CC[C@@]4(C)C3(C)CC[C@]21C(=O)O (some centres not stated) | 11% (inactive)
CCC(C)COC(=O)c1ccc(N=Cc2ccc(C=Nc3ccc(C(=O)OCC(C)CC)cc3)cc2)cc1 (configuration not stated) | 1% (inactive)
Oc1cccc2c(Cl)ccnc12 | 99% (active)
O=C(O)c1cccc(-c2c3ccc(=O)cc-3oc3cc(O)ccc23)c1 | 12% (inactive)
CN(CCc1ccccn1)c1ccc2c(c1)Cc1ccccc1-2 | -4% (inactive)
Cc1cc(S(=O)(=O)/N=C(/NN)NNc2cccc(C(F)(F)F)n2)c(S)cc1Cl | -3% (inactive)
O=C1C2C(C(=O)N1c1ccc(OCc3ccccc3)cc1)C1c3ccccc3C2C2CCCCN21 (configuration not stated) | 4% (inactive)
Nc1ccccc1CC(O)C(=O)O (configuration not stated) | -1% (inactive)
O=C(O)C1CCCCC1c1c2ccc(=O)c(O)c-2oc2c(O)c(O)ccc12 (configuration not stated) | 10% (inactive)
Cc1ccc2ccc(O)cc2c1 | -19% (inactive)
O=C1C(=O)c2ccccc2C=C1[N+](=O)[O-] | 10% (inactive)
